S1P3 antag – antagonists of human S1P3 receptor. Q99500. CHO S1P3 NFAT-BLA reporter, FRET fluorescence, antagonist mode. inhibition, % at 4.98 µM. hit rate 0.27% among 170,000. AID 485;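 active = inhibition above the plate cutoff, the mean inhibition of test wells on that plate plus 3 SD, cut at about 28% in these data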;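 note: cells challenged with S1P at its EC80 of 0.8 µM; blue over green emission ratio from cleaved BLA substrate after 4 h stimulation; 0% = S1P-stimulated wells and 100% = unstimulated DMSO-only wells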
Target sequence (Q99500 whole entry, looked up): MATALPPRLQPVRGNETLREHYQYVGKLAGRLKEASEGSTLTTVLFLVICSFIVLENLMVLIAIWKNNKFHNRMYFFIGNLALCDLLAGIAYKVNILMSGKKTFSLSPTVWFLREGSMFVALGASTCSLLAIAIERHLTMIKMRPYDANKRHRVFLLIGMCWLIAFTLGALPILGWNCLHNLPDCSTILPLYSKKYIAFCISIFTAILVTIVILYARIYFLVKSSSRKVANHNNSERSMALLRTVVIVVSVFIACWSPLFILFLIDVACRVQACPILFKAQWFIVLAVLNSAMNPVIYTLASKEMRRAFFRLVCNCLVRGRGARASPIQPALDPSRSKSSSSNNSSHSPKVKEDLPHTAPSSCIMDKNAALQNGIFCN
PGE2 EP2 inh – EP2 receptor (human) inhibition | P43116 | C6 glioma cells expressing human EP2, cAMP TR-FRET; cells stimulated with saturating PGE2 | inhibition, % at 25 µM | hit rate 0.52% among 260,000;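 active = percent inhibition above 40 after rounding to a whole number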;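 note: rat C6 glioma host cells with rolipram phosphodiesterase inhibitor present; the protocol text gives 20 µM as final concentration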
Target sequence (P43116 whole entry, looked up): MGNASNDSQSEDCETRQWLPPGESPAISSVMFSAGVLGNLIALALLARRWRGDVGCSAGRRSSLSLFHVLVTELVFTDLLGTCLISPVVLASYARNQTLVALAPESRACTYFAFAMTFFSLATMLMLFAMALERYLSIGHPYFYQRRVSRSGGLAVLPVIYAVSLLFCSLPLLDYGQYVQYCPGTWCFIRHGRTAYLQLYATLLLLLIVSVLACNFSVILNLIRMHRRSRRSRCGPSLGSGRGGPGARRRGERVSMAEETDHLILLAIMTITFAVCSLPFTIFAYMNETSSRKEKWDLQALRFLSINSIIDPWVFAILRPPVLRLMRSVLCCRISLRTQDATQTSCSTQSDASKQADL
EP2 modulator – modulates human prostaglandin E2 receptor EP2 signaling; EP2-expressing cells, cAMP HTRF FRET, PGE2 co-stimulation; P43116; hit rate 0.83% among 260,000; induction, % at 25 µM;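 active = compounds whose cAMP rise, as percent of the full-agonist control response, exceeds 60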;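 note: rat C6 glioma line stably carrying human EP2 under a CMV promoter; the protocol text gives 20 µM as final concentration; 100% = response of wells given 1 µM PGE2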
Cl transport mod – modulates chloride dependent transport by human KCC2. Q9H2X9. KCC2 cells, thallium flux FluoZin-2 fluorescence. B-score of Tl+ flux slope (higher = more flux/activation; lower = inhibition) at 10 µM. hit rate 2.2% among 190,000. AID 1456;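 active = thallium flux slope and its plate-corrected score both differing from the plate sample mean at a set confidence after two filtering rounds, in either direction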;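 note: slope of fluorescence scaled to starting intensity during 10 to 20 s after thallium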
KCC2 secondary – confirmation of human KCC2 transport modulators; shares compounds with Cl transport mod; HEK293-KCC2, thallium flux, FluoZin2 fluorescence; active compounds read high; normalised thallium flux (F/F0 slope) at 10 µM; hit rate 15% among 3,700; AID 1713;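 active = thallium flux slope above the same plate's solvent-only control mean plus 3 SD; inconclusive = the two replicate wells disagree; inactive = no significant difference from solvent-only control wells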
KCC2 bumet counter – thallium flux persisting under bumetanide in KCC2 cells, counter-screen secondary assay; normalized thallium flux at 10 µM; HEK293-KCC2 + bumetanide/ouabain, thallium flux FluoZin2; active compounds read high; hit rate 49% among 3,700; shares compounds with Cl transport mod;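 active = thallium entry rate above the same plate's blocked-transporter control wells by more than 3 SD; inconclusive = the two repeat wells disagree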;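 note: raw slope of fluorescence over initial fluorescence between 10 and 20 s after thallium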
KCC2 sec2 – KCC2 (human) modulation, second secondary assay; hit rate 23% among 3,700; normalized thallium flux at 10 µM; shares compounds with Cl transport mod; HEK293-KCC2, thallium flux FluoZin2 fluorescence; actives lie on both sides; F/F0 rise rate, 10–20 s post-thallium; AID 1715;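 active = thallium flux slope more than 3 SD above or below the plate's solvent-only control mean, mostly below; inconclusive = the two repeat wells disagreed; inactive = no significant shift from solvent-only controls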;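 note: raw slope with 0.1% DMSO as baseline and bumetanide as block control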
HEK293 Tl flux – parental HEK flux effect, counter-screen; shares compounds with Cl transport mod; HEK293 parental cells, thallium flux FluoZin2, ouabain; baseline-ratio fluorescence slope, 10–20 s after thallium; thallium flux rate (normalised fluorescence) at 10 µM; hit rate 46% among 3,700; AID 1716;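 active = thallium flux rate significantly above the same plate's solvent-only control wells, beyond their mean plus 3 SD; inconclusive = the two replicate wells gave conflicting results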
KCC2 retest ouab – KCC2 (human) modulation, ouabain retest; shares compounds with Cl transport mod; AID 1717; hit rate 48% among 3,700; raw Tl+ flux slope (below DMSO = inhibition, above = activation) at 10 µM; HEK293-KCC2, thallium flux FluoZin2 fluorescence; bidirectional: low = inhibitor, high = activator;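 active = thallium flux slope beyond 3 SD from same-plate DMSO control mean in most replicates, usually higher, sometimes lower; inconclusive = repeat tests gave conflicting results; inactive = no significant difference from controls in most replicates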;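 note: slope of initial-normalized fluorescence between seconds 10 and 20 after thallium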
HEK counter2 – counter-screen for KCC2 modulators: effect in parental HEK293 cells | shares compounds with Cl transport mod | thallium flux FluoZin-2 fluorescence slope | thallium flux slope at 10 µM | hit rate 33% among 3,700 | AID 1718;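 active = thallium flux slope above the same plate's solvent-control mean plus 3 SD in both duplicate wells; inconclusive = duplicate wells that disagreed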;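 note: run without ouabain in cells lacking the KCC2 cotransporter; slope of fluorescence scaled to its starting value between 10 and 20 s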
Numbers without * were called inactive; ? = inconclusive; · = no result shown. Shown are actives, neighbours in structure and some others; about 3.1% of the full set was active somewhere.

SMILES	S1P3 antag	PGE2 EP2 inh	EP2 modulator	Cl transport mod	KCC2 secondary	KCC2 bumet counter	KCC2 sec2	HEK293 Tl flux	KCC2 retest ouab	HEK counter2
Cc1ccc(NC(=S)NNc2ccc([N+](=O)[O-])cc2S(=O)(=O)Nc2ccccc2C(=O)O)cc1C	-17.8	10.7	-24.1	-6.13*	0.00685	0.00468	0.0246*	?	0.0117*	?
COc1ccc(-n2c(=S)[nH]c3sc(-c4ccccc4)cc3c2=O)c(OC)c1	-6.7	36.9	7.8	9.49*	0.0141*	0.0268*	0.0246*	0.02*	?	0.0123
Cc1c(CN(Cc2ccccc2F)C2CC(C)(C)NC(C)(C)C2)cnn1C	·	7.0	-41.4	·	·	·	·	·	·	·
COc1cc(C)c(Cl)cc1S(=O)(=O)N1CCCC(C)C1 (configuration not stated)	·	6.9	11.6	·	·	·	·	·	·	·
Cc1cc(NC(=O)c2cccc(F)c2)ccc1NC(=O)c1ccco1	·	10.9	-44.4	·	·	·	·	·	·	·
Cc1nn(-c2ccccc2)c2[nH]c(=O)c(CNCC3COc4ccccc4O3)cc12 (configuration not stated)	·	8.0	-14.7	·	·	·	·	·	·	·
COc1ccc(-c2ccc(SC(C)C(N)=O)nn2)cc1 (configuration not stated)	·	11.7	-24.6	·	·	·	·	·	·	·
CCc1ccc2[nH]c(=O)c(CN(Cc3cccs3)S(=O)(=O)c3ccccc3)cc2c1	·	16.0	-82.7	·	·	·	·	·	·	·
CC1Cc2ccccc2N1C(=O)CCn1c(=O)sc2ccccc21 (configuration not stated)	19.9	12.4	17.4	-1.7*	0.00407*	0.00325*	0.0213*	?	0.0127*	?
Cc1ccc(C)c2[nH]c(=O)c(CN(Cc3ccccc3)C(c3nnnn3Cc3ccco3)C(C)C)cc12 (configuration not stated)	·	4.7	-33.1	·	·	·	·	·	·	·
COc1ccc(S(=O)(=O)N(C)CC(=O)O)c2ccccc12	13.5	6.7	27.5	3.02*	0.00661	0.0048	0.0295	0.00802	0.0185	0.0115
COC(=O)C1=C(N)Oc2cc(C)n(CC3CCCO3)c(=O)c2C1c1ccccc1OC (configuration not stated)	-8.0	13.0	18.7	-0.719	·	·	·	·	·	·
CC(C)c1ccc(/C=N/NC(=O)c2ccccc2Cl)cc1	-7.2	9.0	-2.7	-4.43*	0.00541	0.00501	0.0237*	0.00715	?	0.0101
CCOC(=O)c1c(C(C)(C)C)oc2ccc(O)cc12	·	3.6	49.8	-6.17*	0.00796	0.00633	0.0352	0.00786	?	0.0105
CCCn1c(SCC(=O)Nc2ccc(F)c(Cl)c2)nnc1-c1ccncc1	·	11.6	-63.6	·	·	·	·	·	·	·
CNS(=O)(=O)c1cccc2nsnc12	0.4	4.6	-1.1	0.135	0.00877	?	0.0311	0.008	0.0214	0.0107
Cc1c(Cl)cccc1-n1c(SCC(=O)NCc2ccccc2Cl)nnc1-c1ccncc1	·	6.5	7.6	-0.365	·	·	·	·	·	·
C=C1c2ccccc2NC(=S)N1Cc1ccc2c(c1)OCO2	3.6	2.6	-75.7	9.89*	0.00693	0.0197*	0.0316	0.0212*	0.0342*	0.0171*
COC(=O)Cc1[nH]n(-c2nc3ccccc3s2)c(=O)c1C(C)=Nc1ccc(Cl)cc1	14.9	10.8	-49.6	7.45*	0.00873	0.0143*	0.0299	0.0126*	?	?
Cc1ccc(/C=C2\NC(=S)NC2=O)cc1[N+](=O)[O-]	-16.1	2.8	-42.2	3.04*	0.0155	0.00407	0.0301	0.00702	0.0177	0.00869
O=[N+]([O-])c1cc(S(=O)(=O)Nc2cccc(C(F)(F)F)c2)ccc1-n1nnc2ccccc21	·	7.6	-4.4	-3.22*	0.00701	0.00556	0.0305	0.00733	0.0149*	?
C/C(=N/NC(=O)c1ccc2c(c1)OCO2)c1ccc(Br)s1	-0.5	7.8	10.3	6.32*	0.01	0.0152*	0.0343	?	?	?
CC(=O)Nc1ccc(OCC(O)Cn2cnc3cc(C)c(C)cc32)cc1 (configuration not stated)	·	10.0	-49.3	·	·	·	·	·	·	·
Cc1ccc(C)c(S(=O)(=O)N2CCN(CC(=O)N3CCc4ccccc4C3)CC2)c1	·	6.2	-10.1	-4.14*	0.0072	0.00585	0.0298	0.00675	0.0218*	?
CC1CCCC(NC(=O)CCC(=O)c2ccc(F)cc2)C1C (configuration not stated)	-12.2	6.6	-8.8	-3.98*	0.00641	0.00526	0.0304	0.00701	0.0181	0.00962
SMILES	S1P3 antag	PGE2 EP2 inh	EP2 modulator	Cl transport mod	KCC2 secondary	KCC2 bumet counter	KCC2 sec2	HEK293 Tl flux	KCC2 retest ouab	HEK counter2
COc1cc(/C=C(\C#N)C(=O)NCc2ccccc2)ccc1OCc1ccc(C(=O)O)cc1	-0.1	14.0	-39.5	-4.14*	0.00869	0.00875*	0.034	0.00845	?	0.0112
Cc1nn(C)c(C)c1S(=O)(=O)N(CC(=O)N1CCc2ccccc2C1)c1ccc(C(C)C)cc1	·	13.4	12.7	·	?	0.00494	0.0253*	?	0.0144*	0.00935
O=C(NCCSCc1ccccc1)c1cc(S(=O)(=O)N2CCOCC2)ccc1F	-19.0	·	-7.6	-3.8*	0.00632	0.00511	0.0263*	0.00757	?	0.0106
O=C(CSc1ccc(-c2ccccc2)nn1)N1CCCc2ccccc21	-15.2	6.7	9.3	-4.66*	0.00754	0.00533	0.0207*	0.00708	?	0.0106
COc1cc(NC(=O)CSc2nc3cc(OC)c(OC)cc3cc2C)cc(OC)c1	·	6.4	-0.2	·	·	·	·	·	·	·
CCOC(=O)c1cnn(-c2cc(C)cc(C)c2)c1N	-11.6	10.4	-4.8	-0.518	·	·	·	·	·	·
Cc1ccc2nc(CCC(=O)N3CCC(C(=O)c4nc5ccccc5s4)CC3)[nH]c2c1	·	·	-70.6	·	·	·	·	·	·	·
Cc1cccc(/C=N/n2c(-c3ccco3)n[nH]c2=S)c1	-3.3	3.8	29.1	17.5*	0.0118*	0.068*	0.0314	0.0164*	0.0404*	0.0113*
COc1ccc(C(=O)NC(=S)NNC(=O)COc2ccccc2)cc1	7.3	10.5	-26.9	35.4*	0.0226*	0.0721*	?	0.0359*	0.0509*	0.0207*
Cc1nc(CNC(=O)c2cc(COc3ccc(F)cc3Cl)on2)cs1	1.2	5.1	-26.3	-4.6*	0.00651	0.00638	0.0329	0.00426	0.0146*	0.0112
CCn1ncc(C(=O)N2CCC(c3[nH]ncc3-c3ccncc3)CC2)c1C	·	·	-3.9	·	·	·	·	·	·	·
Cc1cccc(NC(=O)CSc2nnc(-c3ccco3)n2C)c1	·	13.9	0.0	·	·	·	·	·	·	·

Assay outcomes from PubChem BioAssay.
